# Test results from the supplement of paper PMC8728848.
# About 410 targets per protein were measured; listed, in parts, are those with the strongest signals and a random draw of the rest.
# Columns and labels:
# Experiment in all cases: glycan array binding signal (z-score within array); higher = stronger binding
# Details in all cases: glycan notation: IUPAC condensed, linker removed
# [1] = target: Fuc(a1-2)Gal(b1-3)GalNAc(b1-3)Gal(a1-4)Gal(b1-4)Glc
# In short: (§1)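 Negative Z-scores can be read as non-binding. The Z-score is calculated within each array and then averaged across arrays of one protein sequence at different concentrations or buffers and across linkers. Arrays, 3228 in all, were curated from the Consortium for Functional Glycomics database and kept only where the protein sequence was available.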
# [2] = target: Fuc(a1-2)Gal(b1-4)[Fuc(a1-3)]GalNAc(b1-3)Gal(b1-4)[Fuc(a1-3)]GlcNAc
# In short: as §1
# [3] = target: Fuc(a1-2)Gal(b1-4)[Fuc(a1-3)]GalNAc(b1-3)Gal(b1-4)[Fuc(a1-3)]GlcNAc(b1-3)Gal(b1-4)[Fuc(a1-3)]GalNAc
# In short: as §1
# [4] = target: Fuc(a1-2)[GalNAc(a1-3)]Gal(b1-4)[Fuc(a1-3)]GlcNAc
# In short: as §1
# [5] = target: Fuc(a1-3)[Gal(b1-4)]Glc6S
# In short: as §1
# Fuc(b1-3)GlcNAc = target: Fuc(b1-3)GlcNAc
# In short: as §1
# Gal(a1-4)Gal(b1-4)Gal = target: Gal(a1-4)Gal(b1-4)Gal
# In short: as §1
# Gal(b1-2)Gal = target: Gal(b1-2)Gal
# In short: as §1
# Gal(b1-3)Gal = target: Gal(b1-3)Gal
# In short: as §1
# [6] = target: Gal(b1-4)GalNAc(b1-3)[Fuc(a1-2)]Gal(b1-4)GlcNAc
# In short: as §1
# GlcA(b1-3)Gal = target: GlcA(b1-3)Gal
# In short: as §1
# GlcA(b1-6)Gal = target: GlcA(b1-6)Gal
# In short: as §1
# [7] = target: GlcNAc(b1-3)[GlcNAc(b1-4)][GlcNAc(b1-6)]GlcNAc
# In short: as §1
# [8] = target: Man(a1-2)Man(a1-2)Man(a1-6)[Man(a1-3)]Man
# In short: as §1
# [9] = target: Man(a1-2)Man(a1-3)[Man(a1-6)]Man(a1-6)[Man(a1-2)Man(a1-3)]Man(b1-4)GlcNAc(b1-4)GlcNAc
# In short: as §1
# Man(b1-4)GlcNAc = target: Man(b1-4)GlcNAc
# In short: as §1
# [10] = target: Neu5Ac(a2-3)Gal(b1-3)GlcNAc
# In short: as §1
# [11] = target: Neu5Ac(a2-3)Gal(b1-3)GlcNAc6S
# In short: as §1
# [12] = target: Neu5Ac(a2-3)Gal(b1-4)GlcNAc(b1-3)Gal(b1-3)GlcNAc
# In short: as §1
# [13] = target: Neu5Ac(a2-8)Neu5Ac(a2-3)[GalNAc(b1-4)]Gal(b1-4)Glc
# In short: as §1
# [14] = target: Neu5Ac(a2-8)Neu5Ac(a2-8)Neu5Ac(a2-3)[GalNAc(b1-4)]Gal(b1-4)Glc
# In short: as §1
# [15] = target: Neu5Gc(a2-3)Gal(b1-3)GlcNAc
# In short: as §1
# [16] = target: Fuc(a1-2)Gal(b1-3)GalNAc(b1-3)Gal(b1-4)Glc
# In short: as §1
# Fuc(a1-2)Gal(b1-4)Glc = target: Fuc(a1-2)Gal(b1-4)Glc
# In short: as §1
# [17] = target: Fuc(a1-2)Gal(b1-4)GlcNAc(b1-3)Gal(b1-4)GlcNAc
# In short: as §1
# [18] = target: Fuc(a1-3)[Gal3S(b1-4)]GlcNAc
# In short: as §1
# Gal(a1-6)Glc = target: Gal(a1-6)Glc
# In short: as §1
# [19] = target: Gal(b1-3)[Fuc(a1-4)]GlcNAc(b1-3)Gal(b1-4)GlcNAc
# In short: as §1
# [20] = target: Gal(b1-3)[Neu5Ac(a2-6)]GlcNAc
# In short: as §1
# [21] = target: Gal(b1-3)[Neu5Ac(a2-6)]GlcNAc(a1-4)Gal(b1-4)Glc
# In short: as §1
# GalNAc(b1-4)GlcNAc = target: GalNAc(b1-4)GlcNAc
# In short: as §1
# GlcNAc(b1-3)Gal = target: GlcNAc(b1-3)Gal
# In short: as §1
# [22] = target: GlcNAc(b1-4)GlcNAc(b1-4)GlcNAc
# In short: as §1
# [23] = target: Man(a1-2)Man(a1-2)Man(a1-3)Man
# In short: as §1
# [24] = target: Man(a1-2)Man(a1-2)Man(a1-3)[Man(a1-2)Man(a1-6)[Man(a1-3)]Man(a1-6)]Man(b1-4)GlcNAc(b1-4)GlcNAc
# In short: as §1
# [25] = target: Man(a1-3)[Man(a1-6)]Man(b1-4)GlcNAc(b1-4)GlcNAc
# In short: as §1
Binder,glycan array binding signal (z-score) [1],glycan array binding signal (z-score) [2],glycan array binding signal (z-score) [3],glycan array binding signal (z-score) [4],glycan array binding signal (z-score) [5],glycan array binding signal (z-score) (Fuc(b1-3)GlcNAc),glycan array binding signal (z-score) (Gal(a1-4)Gal(b1-4)Gal),glycan array binding signal (z-score) (Gal(b1-2)Gal),glycan array binding signal (z-score) (Gal(b1-3)Gal),glycan array binding signal (z-score) [6],glycan array binding signal (z-score) (GlcA(b1-3)Gal),glycan array binding signal (z-score) (GlcA(b1-6)Gal),glycan array binding signal (z-score) [7],glycan array binding signal (z-score) [8],glycan array binding signal (z-score) [9],glycan array binding signal (z-score) (Man(b1-4)GlcNAc),glycan array binding signal (z-score) [10],glycan array binding signal (z-score) [11],glycan array binding signal (z-score) [12],glycan array binding signal (z-score) [13],glycan array binding signal (z-score) [14],glycan array binding signal (z-score) [15],glycan array binding signal (z-score) [16],glycan array binding signal (z-score) (Fuc(a1-2)Gal(b1-4)Glc),glycan array binding signal (z-score) [17],glycan array binding signal (z-score) [18],glycan array binding signal (z-score) (Gal(a1-6)Glc),glycan array binding signal (z-score) [19],glycan array binding signal (z-score) [20],glycan array binding signal (z-score) [21],glycan array binding signal (z-score) (GalNAc(b1-4)GlcNAc),glycan array binding signal (z-score) (GlcNAc(b1-3)Gal),glycan array binding signal (z-score) [22],glycan array binding signal (z-score) [23],glycan array binding signal (z-score) [24],glycan array binding signal (z-score) [25]
"MLTim-4 (Mus musculus), Q6U7R4 (protein) MSKGLLLLWLVTELWWLYLTPAASEDTIIGFLGQPVTLPCHYLSWSQSRNSMCWGKGSCPNSKCNAELLRTDGTRIISRKSTKYTLLGKVQFGEVSLTISNTNRGDSGVYCCRIEVPGWFNDVKKNVRLELRRAT",-0.142,-0.799,0.195,0.41,2.31,-0.108,0.491,1.47,0.543,-0.991,6.6,2.97,-0.523,0.353,-0.137,1.06,-0.547,2.45,-0.655,-0.484,-0.741,-0.343,–,–,–,–,–,–,–,–,–,–,–,–,–,–
TbCVNHOb (Tuber borchii) (protein) GSHIGPYMSFYASSEDVRTIEEGGRTWLVGRARRADGSWQDIKLDLDNIIGNRDGHLTWGEQNFTQSASDIRFNFEGGSNVPVLRAKLRNAAGGEQESDLNLGERLTNNNGDLVFN,2.01,–,–,–,–,–,4.24,–,–,-0.367,–,-0.483,-0.077,–,–,0.106,–,-0.045,–,–,–,–,4.24,0.347,-0.268,-0.469,0.38,-0.231,-0.484,4.83,-0.366,-0.16,-0.364,5.4,-0.449,-0.197
